In PubChem BioAssay one finds composite z-score data, which are given here for 36 compounds.

Each structure is given as a SMILES string.

In the test the target is Pro-neuregulin-1, membrane-bound isoform (Homo sapiens) (UniProt Q02297). The test is described as follows: small molecules binding neuregulin-1 protein – biochemical, small-molecule microarray, fluorescence 635/667, psychiatric disease protein project, primary screen (AID 1075).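 Note: score combines 667 nm spot fluorescence with signal to noise.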 Particulars: NRG1 binding, 635 nm fluorescence, higher = more signal.
Pro-neuregulin-1, membrane-bound isoform (Homo sapiens), sequence (Q02297 whole entry, looked up, canonical isoform): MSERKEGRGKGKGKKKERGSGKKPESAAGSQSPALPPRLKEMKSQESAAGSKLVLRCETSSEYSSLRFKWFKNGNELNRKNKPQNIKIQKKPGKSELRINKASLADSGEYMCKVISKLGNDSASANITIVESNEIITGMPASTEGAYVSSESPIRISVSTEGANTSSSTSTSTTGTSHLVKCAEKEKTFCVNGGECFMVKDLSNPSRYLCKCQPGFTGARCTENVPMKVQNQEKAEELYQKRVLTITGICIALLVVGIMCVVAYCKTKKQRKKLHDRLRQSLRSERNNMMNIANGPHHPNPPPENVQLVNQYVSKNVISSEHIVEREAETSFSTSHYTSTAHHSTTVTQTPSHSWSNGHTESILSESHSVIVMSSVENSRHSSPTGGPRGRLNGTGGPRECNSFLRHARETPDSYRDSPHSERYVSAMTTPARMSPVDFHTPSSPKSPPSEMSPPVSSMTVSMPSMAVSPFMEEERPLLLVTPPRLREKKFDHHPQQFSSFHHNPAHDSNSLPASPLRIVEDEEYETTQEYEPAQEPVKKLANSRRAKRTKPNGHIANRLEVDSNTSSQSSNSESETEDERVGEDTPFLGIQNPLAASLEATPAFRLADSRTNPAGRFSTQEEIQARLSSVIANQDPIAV
Consider `Cc1ccc(S[C@]2(C(=O)O)CC(=O)N(Cc3cc(C(F)(F)F)cc(C(F)(F)F)c3)[C@@H]2c2ccc(CO)cc2)cc1`, for which the composite z-score is 0.203.

Consider `CCOC(=O)[C@H]1[C@@H]2C(=O)N3CCC[C@H]3[C@H](O[Si](C(C)C)(C(C)C)C(C)C)[C@H]2C=C2CCN(S(=O)(=O)c3ccc(C)cc3)C[C@H]21`, for which the composite z-score was found to be 0.319.

`CO[C@H]1O[C@H](CO)[C@@H](OC(=O)Nc2ccccc2-c2ccccc2)[C@H](OC(=O)Nc2ccc3c(c2)OCO3)[C@H]1OC(=O)Nc1ccc2c(c1)OCO2` gave a composite z-score of 1.72.

On to `COc1ccccc1CN1C(=O)c2ccccc2[C@@]2(Cc3ccccc3N(CC(F)(F)F)C2=O)[C@@H]1c1ccc(CO)cc1`, for which the composite z-score was -0.226.

Compound `CN(C)C(=O)[C@@]1(Cc2ccccc2CN=[N+]=[N-])N=C(c2ccc(OCCCO)cc2)O[C@H]1c1ccccc1CN=[N+]=[N-]` yielded a composite z-score of 1.64.

Take `COc1ccc(CCN2C(=O)[C@@]3(Cc4ccccc42)c2ccccc2C(=O)N(Cc2ccccc2OC)[C@H]3c2ccc(CO)cc2)cc1`: the composite z-score is -0.634.

The compound `O=C1C2C=CC(C(O)c3ccc(Br)cc3)N(Nc3ccccc3F)C2C(=O)N1c1ccccc1` (stereo unspecified) had a composite z-score of 1.11.

In the case of `C=CCC(OC(C)=O)[C@@H]1[C@@H](N(Cc2cccc3ccccc23)C(=O)Cc2ccc(OC)cc2)c2cc(OCCCO)ccc2N1C(=O)c1ccc2ccccc2n1` (stereo partly specified), the composite z-score worked out at 0.836.

On to `COC(=O)C(CC#Cc1ccc2c(c1)[C@]1(C(=O)N2)[C@H](c2ccccc2OCCO)N2[C@H](c3ccccc3)[C@H](c3ccccc3)OC(=O)[C@H]2[C@@H]1C(=O)NC[C@H](O)c1ccccc1)C(=O)OC`, for which the composite z-score is 1.36.

On to `COc1ccc([Si](C)(C)[C@H]2[C@H](CCO)O[C@@]3(C(=O)N(Cc4cccc(N5C(=O)COc6ccccc65)c4)c4ccccc43)[C@@H]2C)cc1`, for which the composite z-score stood at 0.727.

For `CCCCCCc1nc(C2CC2)cc2c1[Si](C(C)C)(C(C)C)OC2`, the composite z-score was -0.526.

As to `C=CCNC(=O)[C@@H]1[C@H]2C(=O)O[C@H](c3ccccc3)[C@H](c3ccccc3)N2[C@H](c2ccc(O)cc2)[C@@]12C(=O)N(C(=O)OCCOC)c1ccc(C#CC3(O)CCCCCC3)cc12`, the composite z-score is -0.712.

Turning to `CC(CO)N1C(=O)[C@@H]2[C@H]3C(=O)OCC=C[C@H]3OC23C=CCN(Cc2ccccc2)C(=O)[C@@H]13` (stereo partly specified), the composite z-score is -0.622.

The compound `[N-]=[N+]=NCc1ccccc1C[C@@]1(C(=O)NCc2ccccc2)N=C(c2ccc(OCCCO)cc2)O[C@@H]1c1ccccc1N=[N+]=[N-]` returned a composite z-score of 1.07.

As to `C=CCN1Cc2ccccc2[C@H]2OC(c3ccc(OCCCO)cc3)=N[C@@]2(CC=C)C1=O`, the composite z-score came out at 1.44.

As for `Cc1cc(C)cc(N2C(=O)CSC2c2cccc([N+](=O)[O-])c2)c1` (stereo unspecified), the composite z-score is 1.4.

On to `CCOc1cc(C(O)C2C=CC3C(=O)N(C)C(=O)C3N2Nc2ccccc2)ccc1O` (stereo unspecified), for which the composite z-score was found to be 1.78.

Consider `[N-]=[N+]=Nc1ccccc1C[C@]1(C(N)=O)N=C(c2ccc(OCCCO)cc2)O[C@H]1c1ccccc1N=[N+]=[N-]`, for which the composite z-score stood at 1.42.

In turn, `NC(=O)NCC#Cc1ccc2c(c1)[C@]1(C(=O)N2)[C@H](C(=O)O)[C@H]2C(=O)O[C@H](c3ccccc3)[C@H](c3ccccc3)N2[C@@H]1c1ccc(OCCO)cc1` gave a composite z-score of 0.881.

As for `CCCCCCc1nc(C2CC2)cc2c1[Si](C(C)C)(C(C)C)O[C@H]2c1ccccc1`, the composite z-score was -0.37.

In the case of `COc1cc2c(cc1OC)CN(C(=O)[C@@H]1[C@H]3C(=O)O[C@H](c4ccccc4)[C@H](c4ccccc4)N3[C@H](c3ccc(OCCO)cc3)[C@@]13C(=O)Nc1ccc(C#CC4(O)CCCCCC4)cc13)CC2`, the composite z-score worked out at 1.67.

`O=C1C[C@@](C(=O)NCCN2CCOCC2)(c2ccc([N+](=O)[O-])cc2)[C@@H](c2ccc(CO)cc2I)N1C1CCCCC1`: the composite z-score is 0.148.

For the compound `COC(=O)[C@@]1(Cc2ccc(F)cc2)[C@H]2c3cc(C(=O)N4CCCC4)n(CCc4ccc(O)c(O)c4)c3C[C@H]2CN1C(=O)c1ccccc1`, the composite z-score came to 2.3.

`CC(C)N1C(=O)C[C@@](C(=O)NCCCN(C)C)(c2ccc([N+](=O)[O-])cc2)[C@H]1c1ccc(CO)cc1` yielded a composite z-score of 0.454.

Consider `COC(=O)C1=CC(CCCO)=CC(C2CC2)N(C)C=C1C(=O)OC` (stereo unspecified), for which the composite z-score worked out at 2.06.

On to `COC(=O)c1c(CC[C@@H](CO)NC(=O)N2CCC[C@H]2Cn2cc(Cc3ccccc3)nn2)oc(C(C)=O)c1C(=O)OC`, for which the composite z-score is 0.638.

As to `O=C(N1CCCCC1)[C@@]1(CCS(=O)(=O)c2ccccc2)COC(c2ccc(OCCCO)cc2)=N1`, the composite z-score amounted to 1.06.

`CC1=C[C@@]2(CO)C(=O)[C@]3(CO3)[C@@H]1[C@H]1[C@]2(C)C=C(CO)C(=O)[C@]12CO2` showed a composite z-score of 0.194.

As for `CCCNC(=O)[C@@]1(c2ccc([N+](=O)[O-])cc2)CC(=O)N(C2CCCCC2)[C@@H]1c1ccc(CO)cc1`, the composite z-score is 0.675.

Regarding `NC(=O)NCC#Cc1ccc2c(c1)[C@]1(C(=O)N2)[C@H](C(=O)NC[C@H](O)c2ccccc2)[C@H]2C(=O)O[C@H](c3ccccc3)[C@H](c3ccccc3)N2[C@@H]1c1ccc(OCCO)cc1`, the composite z-score is 0.897.

Compound `O=C1NC(=O)C2C1C=CC(C(O)CCc1ccccc1)N2Nc1ccc(Cl)cc1Cl` (stereo unspecified) gave a composite z-score of 1.34.

In turn, `CCCCC=C[C@@H](NC(=O)c1ccc(-c2ccccc2)cc1)c1ccccc1` had a composite z-score of 1.55.

Compound `COc1ccc([Si](C)(C)[C@@H]2[C@@H](CC(=O)N(CCO)Cc3ccccc3)O[C@]3(C(=O)N(Cc4cccc(N5CCOC5=O)c4)c4ccccc43)[C@H]2C)cc1` returned a composite z-score of 1.1.

On to `CC(C)N1CC=CC23O[C@@H]4C=CCOC(=O)[C@@H]4[C@H]2C(=O)N(CCCO)[C@@H]3C1=O` (stereo partly specified), for which the composite z-score was determined as 1.57.

As to `C=CCNC(=O)[C@H]1[C@@H]2C(=O)O[C@@H](c3ccccc3)[C@@H](c3ccccc3)N2[C@@H](c2ccc(O)cc2)[C@]12C(=O)N(C(=O)OCCOC)c1ccccc12`, the composite z-score stood at 1.33.

Take `O=C1OCC=C[C@H]2OC34C=CCN(c5ccc(Cl)cc5)C(=O)[C@H]3N(CCO)C(=O)[C@@H]4[C@@H]12` (stereo partly specified): the composite z-score was -0.0774.
